# Data published in the supplement of paper PMC12819154, “High-throughput peptide-centric local stability assay extends protein–ligand identification to membrane proteins, tissues and bacteria” (Nature Structural & Molecular Biology, 2025).
# Compound: CN[C@@H]1C[C@H]2O[C@@](C)([C@@H]1OC)n1c3ccccc3c3c4c(c5c6ccccc6n2c5c31)C(=O)NC4 [staurosporine]
# Experiment: log2 fold change of tryptic peptide abundance, ligand vs vehicle (limited proteolysis) (log2 ratio); higher = more trypsin-susceptible (destabilized)
# Settings: ligand concentration: 20 uM; sample: K562 cleared lysate; digestion: 4 min, 22 C (HT-PELSA RT4min, Orbitrap Astral)
# Chain of UniProt Q9Y606 (Q9Y606 whole entry): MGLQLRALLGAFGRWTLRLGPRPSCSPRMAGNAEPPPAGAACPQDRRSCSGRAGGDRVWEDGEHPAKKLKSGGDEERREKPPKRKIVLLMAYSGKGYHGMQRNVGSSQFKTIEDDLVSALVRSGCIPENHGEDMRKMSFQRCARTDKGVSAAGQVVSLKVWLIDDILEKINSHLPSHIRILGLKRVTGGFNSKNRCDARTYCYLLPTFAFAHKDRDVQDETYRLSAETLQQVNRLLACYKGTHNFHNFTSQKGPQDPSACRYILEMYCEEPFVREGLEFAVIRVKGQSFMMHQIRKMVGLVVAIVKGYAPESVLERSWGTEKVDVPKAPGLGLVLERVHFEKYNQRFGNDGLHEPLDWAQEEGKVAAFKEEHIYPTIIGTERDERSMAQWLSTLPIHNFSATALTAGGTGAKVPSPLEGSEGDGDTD
# Chain of UniProt Q15759 (Q15759 whole entry): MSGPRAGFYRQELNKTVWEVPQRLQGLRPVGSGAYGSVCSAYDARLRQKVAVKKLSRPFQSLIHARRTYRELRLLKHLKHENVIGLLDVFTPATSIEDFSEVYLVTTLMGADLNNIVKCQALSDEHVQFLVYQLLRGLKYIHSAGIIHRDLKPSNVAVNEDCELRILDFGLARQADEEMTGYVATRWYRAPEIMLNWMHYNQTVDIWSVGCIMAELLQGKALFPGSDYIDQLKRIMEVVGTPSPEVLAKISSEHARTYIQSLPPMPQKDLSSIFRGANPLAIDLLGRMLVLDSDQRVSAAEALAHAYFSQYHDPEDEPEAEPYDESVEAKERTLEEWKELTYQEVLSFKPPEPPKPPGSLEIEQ
# Chain of UniProt P61962 (P61962 whole entry): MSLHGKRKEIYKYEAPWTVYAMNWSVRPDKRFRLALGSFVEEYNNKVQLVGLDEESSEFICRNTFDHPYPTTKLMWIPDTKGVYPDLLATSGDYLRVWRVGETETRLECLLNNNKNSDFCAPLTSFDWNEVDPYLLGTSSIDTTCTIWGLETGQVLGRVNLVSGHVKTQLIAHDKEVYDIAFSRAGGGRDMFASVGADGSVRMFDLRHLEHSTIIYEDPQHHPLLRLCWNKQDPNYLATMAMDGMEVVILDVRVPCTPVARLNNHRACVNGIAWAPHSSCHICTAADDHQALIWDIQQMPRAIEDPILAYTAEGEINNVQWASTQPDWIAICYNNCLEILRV
# Chain of UniProt P38919 (P38919 whole entry): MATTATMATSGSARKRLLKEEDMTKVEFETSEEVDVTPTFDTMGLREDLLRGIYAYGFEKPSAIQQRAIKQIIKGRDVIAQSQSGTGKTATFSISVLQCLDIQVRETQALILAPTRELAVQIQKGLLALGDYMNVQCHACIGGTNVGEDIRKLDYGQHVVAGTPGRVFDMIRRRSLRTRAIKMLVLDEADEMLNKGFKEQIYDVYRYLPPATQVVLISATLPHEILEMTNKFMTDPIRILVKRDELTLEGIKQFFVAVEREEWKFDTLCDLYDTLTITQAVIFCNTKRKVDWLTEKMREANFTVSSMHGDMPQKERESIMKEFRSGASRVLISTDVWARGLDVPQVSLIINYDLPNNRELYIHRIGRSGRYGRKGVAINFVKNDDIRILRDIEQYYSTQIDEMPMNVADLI
# Chain of UniProt O60331 (O60331 whole entry): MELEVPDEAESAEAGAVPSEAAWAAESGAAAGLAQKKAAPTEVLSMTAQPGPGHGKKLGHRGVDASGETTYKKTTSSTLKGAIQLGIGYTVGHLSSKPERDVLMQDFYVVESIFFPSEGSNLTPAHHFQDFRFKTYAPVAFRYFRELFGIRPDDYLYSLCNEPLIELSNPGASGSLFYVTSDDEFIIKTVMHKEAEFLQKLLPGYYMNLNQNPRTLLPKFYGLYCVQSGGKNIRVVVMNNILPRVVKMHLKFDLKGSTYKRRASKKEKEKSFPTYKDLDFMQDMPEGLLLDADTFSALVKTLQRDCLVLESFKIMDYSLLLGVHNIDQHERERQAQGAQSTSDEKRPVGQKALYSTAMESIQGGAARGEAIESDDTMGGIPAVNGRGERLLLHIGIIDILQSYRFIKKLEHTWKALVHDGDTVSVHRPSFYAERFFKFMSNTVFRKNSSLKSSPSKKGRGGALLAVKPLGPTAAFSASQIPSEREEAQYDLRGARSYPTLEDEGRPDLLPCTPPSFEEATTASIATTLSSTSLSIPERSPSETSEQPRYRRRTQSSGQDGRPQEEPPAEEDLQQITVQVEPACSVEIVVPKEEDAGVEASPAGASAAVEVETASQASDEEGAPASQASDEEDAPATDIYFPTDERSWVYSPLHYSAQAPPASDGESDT
# Chain of UniProt Q00532 (Q00532 whole entry): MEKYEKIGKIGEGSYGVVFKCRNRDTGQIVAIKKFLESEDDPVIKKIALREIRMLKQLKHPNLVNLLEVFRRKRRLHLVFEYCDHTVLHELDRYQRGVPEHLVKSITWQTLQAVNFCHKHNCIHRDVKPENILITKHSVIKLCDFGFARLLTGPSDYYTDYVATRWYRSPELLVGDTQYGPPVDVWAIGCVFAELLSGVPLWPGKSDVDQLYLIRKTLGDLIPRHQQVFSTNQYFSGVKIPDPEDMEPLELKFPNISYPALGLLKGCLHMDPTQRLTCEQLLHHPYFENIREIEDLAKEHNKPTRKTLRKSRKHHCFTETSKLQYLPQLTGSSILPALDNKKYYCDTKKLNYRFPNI
# Chain of UniProt Q6P5Z2 (Q6P5Z2 whole entry, looked up): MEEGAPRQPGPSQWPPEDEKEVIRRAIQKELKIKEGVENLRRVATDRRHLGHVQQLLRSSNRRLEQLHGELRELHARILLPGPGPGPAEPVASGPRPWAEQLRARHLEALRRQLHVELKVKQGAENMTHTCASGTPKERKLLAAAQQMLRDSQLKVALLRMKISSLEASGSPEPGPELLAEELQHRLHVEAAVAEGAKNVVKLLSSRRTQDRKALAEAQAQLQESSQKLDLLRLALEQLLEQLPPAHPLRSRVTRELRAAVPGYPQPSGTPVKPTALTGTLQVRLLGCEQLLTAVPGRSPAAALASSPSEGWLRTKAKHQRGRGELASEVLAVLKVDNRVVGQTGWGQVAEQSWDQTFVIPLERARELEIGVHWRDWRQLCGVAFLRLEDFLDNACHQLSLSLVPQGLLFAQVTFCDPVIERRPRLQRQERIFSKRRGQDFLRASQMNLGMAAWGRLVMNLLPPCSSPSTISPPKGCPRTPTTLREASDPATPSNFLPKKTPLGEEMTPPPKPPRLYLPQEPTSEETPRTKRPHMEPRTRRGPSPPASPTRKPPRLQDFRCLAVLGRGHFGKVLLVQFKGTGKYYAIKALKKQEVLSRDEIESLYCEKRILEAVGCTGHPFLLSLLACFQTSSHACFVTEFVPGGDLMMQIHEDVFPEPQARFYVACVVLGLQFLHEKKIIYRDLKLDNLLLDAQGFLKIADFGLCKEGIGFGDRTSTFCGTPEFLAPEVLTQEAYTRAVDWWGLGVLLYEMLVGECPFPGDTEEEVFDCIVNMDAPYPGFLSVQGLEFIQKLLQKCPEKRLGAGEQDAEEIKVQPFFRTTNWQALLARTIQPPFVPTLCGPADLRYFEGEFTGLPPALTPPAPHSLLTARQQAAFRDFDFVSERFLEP
# Chain of UniProt Q9NYZ3 (Q9NYZ3 whole entry): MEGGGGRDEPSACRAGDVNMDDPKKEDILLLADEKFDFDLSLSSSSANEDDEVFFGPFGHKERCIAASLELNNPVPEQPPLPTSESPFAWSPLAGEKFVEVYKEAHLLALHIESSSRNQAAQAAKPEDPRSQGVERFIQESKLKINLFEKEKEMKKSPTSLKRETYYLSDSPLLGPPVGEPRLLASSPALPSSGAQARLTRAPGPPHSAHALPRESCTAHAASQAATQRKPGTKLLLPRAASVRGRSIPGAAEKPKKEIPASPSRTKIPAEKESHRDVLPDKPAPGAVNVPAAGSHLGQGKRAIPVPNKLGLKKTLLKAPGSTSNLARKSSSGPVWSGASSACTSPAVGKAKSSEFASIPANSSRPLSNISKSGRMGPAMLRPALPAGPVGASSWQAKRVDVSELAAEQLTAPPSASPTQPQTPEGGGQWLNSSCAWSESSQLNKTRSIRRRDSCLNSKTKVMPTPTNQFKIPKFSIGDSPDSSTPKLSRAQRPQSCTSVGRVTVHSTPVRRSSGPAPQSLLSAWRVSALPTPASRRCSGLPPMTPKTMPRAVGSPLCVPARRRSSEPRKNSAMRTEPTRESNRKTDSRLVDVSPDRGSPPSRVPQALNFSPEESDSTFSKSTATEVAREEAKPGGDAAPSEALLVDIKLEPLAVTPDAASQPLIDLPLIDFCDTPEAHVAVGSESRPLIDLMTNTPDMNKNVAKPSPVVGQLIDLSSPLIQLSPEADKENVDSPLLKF
# Chain of UniProt P12956 (P12956 whole entry): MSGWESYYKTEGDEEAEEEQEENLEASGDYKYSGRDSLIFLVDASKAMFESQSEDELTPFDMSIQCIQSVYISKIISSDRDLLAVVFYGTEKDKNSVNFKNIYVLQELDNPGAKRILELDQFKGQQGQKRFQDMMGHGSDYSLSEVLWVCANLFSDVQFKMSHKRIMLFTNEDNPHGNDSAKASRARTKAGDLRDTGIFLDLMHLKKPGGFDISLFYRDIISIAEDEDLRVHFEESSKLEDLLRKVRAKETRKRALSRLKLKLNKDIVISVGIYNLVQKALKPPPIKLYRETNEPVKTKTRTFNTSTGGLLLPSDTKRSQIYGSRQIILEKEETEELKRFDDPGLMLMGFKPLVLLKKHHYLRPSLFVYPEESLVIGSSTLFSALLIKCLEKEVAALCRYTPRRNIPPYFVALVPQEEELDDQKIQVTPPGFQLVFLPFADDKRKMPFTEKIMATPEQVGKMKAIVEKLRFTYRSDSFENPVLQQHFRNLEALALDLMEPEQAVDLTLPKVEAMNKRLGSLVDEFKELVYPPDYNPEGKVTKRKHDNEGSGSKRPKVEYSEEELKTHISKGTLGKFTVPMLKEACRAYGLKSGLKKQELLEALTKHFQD
row,Target,log2 fold change
1,"MAPK11 (peptide sequence: ILDFGLAR, peptide start residue: 166) (UniProt Q15759)",-1.18
2,"UniProt Q96CW1 (peptide sequence: TFITQQGIK, peptide start residue: 131)",0.558
3,"CLIC1 (peptide sequence: IGNCPFSQR, peptide start residue: 21) (UniProt O00299)",0.243
4,"GART (peptide sequence: GDTVATLSER, peptide start residue: 966) (UniProt P22102)",0.425
5,"UniProt Q14004 (peptide sequence: EGFPITAIR, peptide start residue: 765)",-1.01
6,"CCNL2 (peptide sequence: HSMEHVSMACVHLASK, peptide start residue: 118) (UniProt Q96S94)",-1.06
7,"GTSE1 (peptide sequence: SIPGAAEKPK, peptide start residue: 228) (UniProt Q9NYZ3)",0.58
8,"PIP5K1C (peptide sequence: DCLVLESFK, peptide start residue: 305) (UniProt O60331)",-0.54
9,"XRCC6 (peptide sequence: LGSLVDEFK, peptide start residue: 518) (UniProt P12956)",-0.499
10,"HERC2 (peptide sequence: TLHSLTQWNGLINK, peptide start residue: 2152) (UniProt O95714)",-0.746
11,"SNRK (peptide sequence: IAGLYDLDKTLGR, peptide start residue: 12) (UniProt Q9NRH2)",-2.34
12,"CDKL1 (peptide sequence: LCDFGFAR, peptide start residue: 693) (UniProt Q00532)",-0.936
13,"PUS1 (peptide sequence: GYAPESVLER, peptide start residue: 307) (UniProt Q9Y606)",-0.403
14,"PKN3 (peptide sequence: TTNWQALLAR, peptide start residue: 820) (UniProt Q6P5Z2)",-2.37
15,"PRDM15 (peptide sequence: VKREDLEAGGENLVR, peptide start residue: 882) (UniProt P57071)",-1.86
16,"INTS12 (peptide sequence: SVSCDNVSK, peptide start residue: 376) (UniProt Q96CB8)",1.68
17,"TROAP (peptide sequence: SCLTAIHCFHEAR, peptide start residue: 717) (UniProt Q12815)",1.24
18,"SCRN3 (peptide sequence: IMLDNMR, peptide start residue: 369) (UniProt Q0VDG4)",0.327
19,"DHX16 (peptide sequence: QQTEKPESEDEWER, peptide start residue: 153) (UniProt O60231)",2.31
20,"UniProt P19784 (peptide sequence: HLVSPEALDLLDKLLR, peptide start residue: 292)",-2.25
21,"UniProt Q9Y6E0 (peptide sequence: AANVLLSEHGEVK, peptide start residue: 159)",-1.21
22,"TNK1 (peptide sequence: VADFGLVRPLGGAR, peptide start residue: 261) (UniProt Q13470)",-3.64
23,"RPS17 (peptide sequence: NKIAGYVTHLMK, peptide start residue: 48) (UniProt P08708)",0.59
24,"EPHB3 (peptide sequence: VSDFGLSR, peptide start residue: 537) (UniProt P54753)",0.918
25,"PDS5A (peptide sequence: SHDPEEAIRHDVIVTIITAAK, peptide start residue: 369) (UniProt Q29RF7)",0.622
26,"PRKAR2B (peptide sequence: CVGNYDNR, peptide start residue: 211) (UniProt P31323)",0.866
27,"UniProt P61962 (peptide sequence: LMWIPDTK, peptide start residue: 74)",0.374
28,"EIF4A3 (peptide sequence: ETQALILAPTR, peptide start residue: 106) (UniProt P38919)",0.375
